Measurements: ChEMBL document CHEMBL3988442, “University of Dundee, Small-Polar-MMV Screening Library” (2021)
For some of these results: Potency and affinity values are given separately.

What was measured:
Parameters in all cases: scale not given: direction of the effect not stated beside the values
[1] = target: Protein translocase subunit SecA (Escherichia coli (strain K12)) (UniProt P10408); experiment: Assay to Identify E. coli SecA ATPase Inhibitors; type: functional; conditions: 30 µM
[2] = target: T1, Ubiquitin-activating enzyme e1, putative (Leishmania donovani (strain BPK282A1)) (UniProt E9BSI1); experiment: Leishmania donovani Ubiquitin Activating Enzyme (LdE1); type: functional; conditions: 30 µM
T1 sequence (whole entry): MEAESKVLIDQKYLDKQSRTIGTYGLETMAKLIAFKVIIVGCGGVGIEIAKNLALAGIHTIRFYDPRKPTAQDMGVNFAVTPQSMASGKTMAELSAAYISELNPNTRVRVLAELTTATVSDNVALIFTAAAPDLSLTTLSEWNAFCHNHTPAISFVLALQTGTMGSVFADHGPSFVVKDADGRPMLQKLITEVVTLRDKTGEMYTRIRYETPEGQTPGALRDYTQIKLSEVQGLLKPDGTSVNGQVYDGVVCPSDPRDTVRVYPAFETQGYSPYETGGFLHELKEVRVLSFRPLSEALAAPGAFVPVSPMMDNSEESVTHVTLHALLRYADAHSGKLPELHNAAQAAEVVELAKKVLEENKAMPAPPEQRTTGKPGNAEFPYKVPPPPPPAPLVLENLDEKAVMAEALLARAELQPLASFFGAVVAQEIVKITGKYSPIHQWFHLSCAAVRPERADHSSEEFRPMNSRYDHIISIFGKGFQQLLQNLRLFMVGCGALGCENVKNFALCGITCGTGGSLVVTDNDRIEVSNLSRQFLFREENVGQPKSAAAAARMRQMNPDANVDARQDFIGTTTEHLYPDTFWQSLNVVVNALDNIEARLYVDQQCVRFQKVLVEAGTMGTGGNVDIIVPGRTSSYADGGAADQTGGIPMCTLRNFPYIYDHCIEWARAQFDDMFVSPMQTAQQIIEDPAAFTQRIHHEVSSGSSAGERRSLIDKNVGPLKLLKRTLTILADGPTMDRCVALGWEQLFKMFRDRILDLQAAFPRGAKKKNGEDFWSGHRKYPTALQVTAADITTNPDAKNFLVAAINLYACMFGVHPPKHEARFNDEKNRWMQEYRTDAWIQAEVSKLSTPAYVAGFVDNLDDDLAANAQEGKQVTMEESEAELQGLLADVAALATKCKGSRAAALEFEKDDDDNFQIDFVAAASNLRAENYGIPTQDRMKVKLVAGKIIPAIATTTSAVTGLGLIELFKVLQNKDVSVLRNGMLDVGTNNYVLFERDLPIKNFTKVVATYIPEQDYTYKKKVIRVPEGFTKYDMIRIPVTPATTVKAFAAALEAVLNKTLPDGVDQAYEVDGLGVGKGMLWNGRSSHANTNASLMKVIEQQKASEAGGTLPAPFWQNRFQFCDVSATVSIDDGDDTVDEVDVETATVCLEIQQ

[3] = target: AMP-activated protein kinase, AMPK (Homo sapiens) (UniProt P54646+O43741+P54619+Q9UGJ0+Q9Y478+Q13131+Q9UGI9); experiment: AMP-dependent Kinase enzyme assay. An in vitro enzyme assay that detects ADP turnover that is directly proportional to AMPK activity. This uses naive AMPK that is activated during the assay with MK-8722; type: functional; conditions: 30 µM
[4] = target: Sialic acid-binding Ig-like lectin 9 (Homo sapiens) (UniProt Q9Y336); experiment: Hs-Siglec9 ALPHAscreen SOP 20170721; conditions: 10 µM
[5] = system: Trypanosoma cruzi; experiment: Trypanosoma cruzi phosphomannomutase and mannose-1-phosphate guanylyltransferase assay; type: functional; conditions: 10 µM
[6] = target: T2, Arginase-2, mitochondrial (Homo sapiens) (UniProt P78540); experiment: in vitro enzyme assay to detect the production of urea directly proportional to the activity of Arginase II; type: functional; conditions: 33.3 µM; note: in the data most compounds retested in dose-response had high values
T2 sequence (whole entry): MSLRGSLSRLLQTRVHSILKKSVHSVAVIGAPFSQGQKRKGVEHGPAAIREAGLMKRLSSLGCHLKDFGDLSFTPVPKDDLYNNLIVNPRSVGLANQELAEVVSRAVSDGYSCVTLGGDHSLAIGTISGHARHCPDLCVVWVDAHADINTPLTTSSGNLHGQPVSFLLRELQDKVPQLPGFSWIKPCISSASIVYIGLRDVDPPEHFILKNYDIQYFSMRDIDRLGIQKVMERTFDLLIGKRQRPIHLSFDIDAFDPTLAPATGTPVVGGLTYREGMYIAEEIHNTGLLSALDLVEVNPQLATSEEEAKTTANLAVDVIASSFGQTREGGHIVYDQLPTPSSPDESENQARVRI

[7] = target: T3, Proteasome subunit beta (Trypanosoma cruzi) (UniProt O96673); experiment: Trypanosoma cruzi proteasome chymotrypsin-like activity (TcProtChymo) assay.; note: in the data most compounds retested in dose-response had high values; type: functional; conditions: 9.37 µM
T3 sequence (whole entry): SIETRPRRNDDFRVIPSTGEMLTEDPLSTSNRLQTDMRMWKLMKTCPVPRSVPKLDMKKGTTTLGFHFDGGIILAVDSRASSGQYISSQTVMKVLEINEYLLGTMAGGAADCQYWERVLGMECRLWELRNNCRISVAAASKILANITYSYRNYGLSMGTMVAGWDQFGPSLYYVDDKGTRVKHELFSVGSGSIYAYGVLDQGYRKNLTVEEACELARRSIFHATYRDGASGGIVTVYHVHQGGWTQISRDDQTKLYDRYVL

[8] = organism: Homo sapiens; experiment: To identify inhibition of the IFN signalling (Jak-Stat) pathway via expression of an eGFP reporter gene under the control of an IFN-stimulated response element (ISRE) containing MxA promoter.; type: functional; conditions: 30 µM
[9] = target: T4, Tyrosyl-tRNA synthetase, putative (Trypanosoma cruzi (strain CL Brener)) (UniProt Q4DSP6); experiment: Trypanosoma cruzi tyrosyl tRNA synthetase (TcYRS) _High Tyrosine SOP; type: functional; conditions: 30 µM; note: in the data most compounds retested in dose-response had high values
T4 sequence (whole entry): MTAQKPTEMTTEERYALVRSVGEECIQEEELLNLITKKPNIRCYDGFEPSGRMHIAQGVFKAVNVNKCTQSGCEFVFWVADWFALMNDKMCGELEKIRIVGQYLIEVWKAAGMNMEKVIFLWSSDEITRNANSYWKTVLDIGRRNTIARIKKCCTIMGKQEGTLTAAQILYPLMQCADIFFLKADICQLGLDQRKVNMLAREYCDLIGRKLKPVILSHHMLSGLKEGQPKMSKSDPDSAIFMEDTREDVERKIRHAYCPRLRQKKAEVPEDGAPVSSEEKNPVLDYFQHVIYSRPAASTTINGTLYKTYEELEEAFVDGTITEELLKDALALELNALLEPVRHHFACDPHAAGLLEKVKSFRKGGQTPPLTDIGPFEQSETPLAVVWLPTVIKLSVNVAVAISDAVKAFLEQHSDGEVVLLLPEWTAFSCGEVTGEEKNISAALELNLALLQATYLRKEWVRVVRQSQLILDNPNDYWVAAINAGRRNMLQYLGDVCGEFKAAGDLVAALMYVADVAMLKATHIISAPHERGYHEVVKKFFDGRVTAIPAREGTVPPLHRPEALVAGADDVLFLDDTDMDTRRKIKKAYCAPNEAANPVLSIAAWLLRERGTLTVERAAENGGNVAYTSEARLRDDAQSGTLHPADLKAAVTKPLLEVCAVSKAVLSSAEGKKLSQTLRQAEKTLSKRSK

[10] = target: T4, Tyrosyl-tRNA synthetase, putative (Trypanosoma cruzi (strain CL Brener)); experiment: Trypanosoma cruzi tyrosyl tRNA synthetase (TcYRS) SOP; type: functional; conditions: 30 µM
[11] = target: Chromo domain-containing protein 1 (Saccharomyces cerevisiae (strain ATCC 204508 / S288c) (Baker's yeast)) (UniProt P32657); experiment: ScCHD-1 Enzyme Inhibition Assay; type: functional; conditions: 30 µM; note: in the data most compounds retested in dose-response had high values
Chain of Chromo domain-containing protein 1 (Saccharomyces cerevisiae (strain ATCC 204508 / S288c) (Baker's yeast)) (P32657 whole entry, the tested form may be a part): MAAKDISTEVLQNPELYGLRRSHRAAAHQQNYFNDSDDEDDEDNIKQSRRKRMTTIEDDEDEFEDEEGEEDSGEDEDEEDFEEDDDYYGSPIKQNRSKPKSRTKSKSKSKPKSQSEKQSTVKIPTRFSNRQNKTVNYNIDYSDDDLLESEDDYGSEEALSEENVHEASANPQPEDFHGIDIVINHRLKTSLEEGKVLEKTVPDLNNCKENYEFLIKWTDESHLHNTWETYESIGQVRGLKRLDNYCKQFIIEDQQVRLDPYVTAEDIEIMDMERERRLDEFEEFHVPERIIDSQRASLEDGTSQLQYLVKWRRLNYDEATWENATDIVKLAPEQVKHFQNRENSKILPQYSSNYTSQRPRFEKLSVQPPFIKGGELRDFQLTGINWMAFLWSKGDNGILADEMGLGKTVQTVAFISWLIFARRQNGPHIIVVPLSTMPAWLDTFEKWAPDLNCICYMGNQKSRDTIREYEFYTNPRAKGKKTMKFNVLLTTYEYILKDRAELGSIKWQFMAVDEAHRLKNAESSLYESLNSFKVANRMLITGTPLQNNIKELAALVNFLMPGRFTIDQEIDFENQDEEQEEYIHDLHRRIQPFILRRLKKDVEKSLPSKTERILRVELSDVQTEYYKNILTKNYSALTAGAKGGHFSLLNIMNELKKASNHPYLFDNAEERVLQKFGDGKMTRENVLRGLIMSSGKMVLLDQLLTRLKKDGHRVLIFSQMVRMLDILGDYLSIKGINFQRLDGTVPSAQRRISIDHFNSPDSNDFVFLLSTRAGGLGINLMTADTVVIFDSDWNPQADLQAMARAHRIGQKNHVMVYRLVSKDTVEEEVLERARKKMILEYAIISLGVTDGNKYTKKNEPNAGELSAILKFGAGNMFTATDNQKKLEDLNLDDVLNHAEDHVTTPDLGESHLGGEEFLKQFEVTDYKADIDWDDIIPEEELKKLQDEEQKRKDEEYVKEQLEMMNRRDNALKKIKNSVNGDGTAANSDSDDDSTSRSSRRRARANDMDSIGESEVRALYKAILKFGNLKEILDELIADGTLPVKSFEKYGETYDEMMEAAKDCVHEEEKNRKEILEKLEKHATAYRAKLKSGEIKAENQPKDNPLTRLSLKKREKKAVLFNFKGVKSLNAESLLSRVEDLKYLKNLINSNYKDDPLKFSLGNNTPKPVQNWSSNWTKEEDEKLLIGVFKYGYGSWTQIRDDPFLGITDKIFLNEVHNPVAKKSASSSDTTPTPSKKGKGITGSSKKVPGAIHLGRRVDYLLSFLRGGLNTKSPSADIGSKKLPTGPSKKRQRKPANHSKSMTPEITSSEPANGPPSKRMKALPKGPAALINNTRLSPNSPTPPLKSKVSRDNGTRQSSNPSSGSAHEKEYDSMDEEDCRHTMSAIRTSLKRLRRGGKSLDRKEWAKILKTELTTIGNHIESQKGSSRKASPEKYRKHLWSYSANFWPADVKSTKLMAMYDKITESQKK

Chain of Protein translocase subunit SecA (Escherichia coli (strain K12)) (P10408 whole entry): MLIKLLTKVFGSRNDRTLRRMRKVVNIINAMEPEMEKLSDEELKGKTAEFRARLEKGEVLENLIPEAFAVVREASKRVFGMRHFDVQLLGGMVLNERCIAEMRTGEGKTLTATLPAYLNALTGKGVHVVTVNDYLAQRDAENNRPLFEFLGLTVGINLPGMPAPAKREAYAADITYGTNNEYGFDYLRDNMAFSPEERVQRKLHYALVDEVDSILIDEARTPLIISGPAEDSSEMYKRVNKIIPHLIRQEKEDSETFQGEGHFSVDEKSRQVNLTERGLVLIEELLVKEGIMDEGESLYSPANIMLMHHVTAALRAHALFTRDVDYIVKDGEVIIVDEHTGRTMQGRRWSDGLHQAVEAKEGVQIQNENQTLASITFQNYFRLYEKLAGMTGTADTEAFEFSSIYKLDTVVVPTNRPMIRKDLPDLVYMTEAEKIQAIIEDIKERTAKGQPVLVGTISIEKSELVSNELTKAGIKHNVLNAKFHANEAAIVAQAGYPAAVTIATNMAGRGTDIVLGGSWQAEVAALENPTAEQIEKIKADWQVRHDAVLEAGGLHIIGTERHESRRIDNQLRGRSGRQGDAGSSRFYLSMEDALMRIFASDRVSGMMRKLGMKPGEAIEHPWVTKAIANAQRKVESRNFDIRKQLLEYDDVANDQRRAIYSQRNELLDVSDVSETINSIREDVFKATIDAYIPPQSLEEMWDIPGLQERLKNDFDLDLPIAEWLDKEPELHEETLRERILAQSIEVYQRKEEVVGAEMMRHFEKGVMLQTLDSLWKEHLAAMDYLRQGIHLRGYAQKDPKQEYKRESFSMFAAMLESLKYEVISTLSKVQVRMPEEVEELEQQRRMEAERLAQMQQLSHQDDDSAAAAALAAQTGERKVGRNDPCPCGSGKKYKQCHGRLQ
Chain of Sialic acid-binding Ig-like lectin 9 (Homo sapiens) (Q9Y336 whole entry): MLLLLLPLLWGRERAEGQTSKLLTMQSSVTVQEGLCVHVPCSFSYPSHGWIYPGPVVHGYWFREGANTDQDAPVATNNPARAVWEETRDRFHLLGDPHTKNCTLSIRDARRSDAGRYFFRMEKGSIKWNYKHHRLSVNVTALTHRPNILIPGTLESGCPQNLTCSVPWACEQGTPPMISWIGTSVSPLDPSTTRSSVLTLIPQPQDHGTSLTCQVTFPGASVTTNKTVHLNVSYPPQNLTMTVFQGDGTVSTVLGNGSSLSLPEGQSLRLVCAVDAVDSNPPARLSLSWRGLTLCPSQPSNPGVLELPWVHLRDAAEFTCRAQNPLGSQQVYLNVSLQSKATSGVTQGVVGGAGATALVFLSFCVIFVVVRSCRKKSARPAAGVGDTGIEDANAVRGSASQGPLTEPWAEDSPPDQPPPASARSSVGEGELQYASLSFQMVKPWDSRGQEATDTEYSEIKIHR

Row | Structure (SMILES) | Percent Effect [1] | Percent Effect [2] | Percent Effect [3] | Percent Effect [4] | Percent Effect [5] | Percent Effect [6] | Percent Effect [7] | Percent Effect [8] | Percent Effect [9] | Percent Effect [10] | Percent Effect [11]
1 | Cc1cc(-c2cnc(NCc3cccnc3)nc2C(C)C)on1 | -6.62% | 2.67% | 40.6% | -1.45% | -3.74% | -2.1% | 3.79% | 56.7% | 1.06% | 1.28% | -1.52%
2 | CC(C)CCN1CCC2(CC1)CN(C(=O)c1cnccn1)CCO2 | -4.82% | 2.67% | 2.65% | 7.36% | 0.772% | -57.9% | 0.855% | -13.7% | 4.17% | 12.5% | -3.24%
3 | CC(C)c1nnc2n1CCN(CCCS(=O)(=O)c1ccccc1)C2 | -2.39% | 7.79% | 4.29% | 7.26% | 6.18% | -4.27% | 7.94% | 0.936% | 1.94% | 14.6% | -8.88%
4 | O=c1cc(CN2CCCC(CCc3c(F)cccc3F)C2)[nH]c(=O)[nH]1 (stereo unspecified) | 1.76% | 10.8% | -7.22% | 1.61% | 4.25% | 14.3% | 16.7% | 25% | 10.1% | 19.5% | -4.32%
5 | O=C(NC1CCS(=O)(=O)C1)N1CCN(c2cnccn2)CC1 (stereo unspecified) | -3.53% | 24.3% | -10.3% | 4.95% | 1.58% | -3.14% | 11.1% | 15.6% | 4.95% | 6.1% | -6.05%
6 | CC(CN1CCOCC1)NC(=O)N(C)Cc1ccc(Cl)s1 (stereo unspecified) | 0.481% | 10.5% | 2.51% | -1.81% | -6.91% | 0% | 13.3% | 3.75% | 6.38% | 13% | -2.62%
7 | O=C(c1ccncc1)N1Cc2ccccc2OC2(CCOCC2)C1 | -2.73% | 9.46% | 10.5% | 1.54% | 0.395% | -5.8% | 16.1% | 7.47% | 4.3% | 6.49% | -15.3%
8 | Cc1oc(-c2nc(C#N)c(N(C)C)o2)cc1S(=O)(=O)N1CCCC1 | -3.98% | 4% | -2.67% | 8.99% | 2.75% | -7.92% | 17.2% | -8.23% | 1.06% | 10.3% | -0.712%
9 | c1ccc(-c2cc(CN3CCC(c4ccn[nH]4)CC3)on2)cc1 | -3.15% | -2.7% | -3.14% | 8.25% | -1.54% | -0.952% | 17.2% | 42.5% | 0.529% | 7.32% | -3.02%
10 | O=C(c1cccc(CNCC2CNc3ccnn3C2)c1)N1CCCC1 (stereo unspecified) | -3.44% | 8.86% | -18.1% | -4.78% | 4.41% | -4.09% | 18.4% | 6.92% | 8.33% | 10.1% | -18.2%
11 | COCCC(=O)N1CCC2(COCc3cnc(N4CCOCC4)nc32)C1 (stereo unspecified) | -4.87% | 10.7% | 18.4% | -1.98% | -5.51% | 2.1% | 8.02% | 11.9% | 0% | 6.41% | -0.906%
